Bioassay records: PubChem, National Center for Advancing Translational Sciences (NCATS)
Pf growth 48h: P. falciparum growth inhibition at 48 hours (one generation); actives 5.9% (n = 310,000); Potency, µM (doses to about 28.7 µM), for the others: top-dose activity change, negative = inhibition, hits mostly inhibitors; P. falciparum luciferase growth in erythrocytes, 48 h; note: potency is the fitted concentration of half-maximal effect; % is set by controls: 0 for no effect and ±100 for the full control effect
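Luciferase-expressing P. falciparum in infected erythrocytes (2% hematocrit, 0.1% parasitemia final) in RPMI 1640/0.5% Albumax were exposed to compound for 48 hours at 37 C, 5% CO2; growth read as luminescence.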
Sm TGR block: blocks Schistosoma mansoni thioredoxin glutathione reductase | purified TGR, DTNB reduction, TNB absorbance 405 nm | Potency, µM (titrated, usually from 114 µM), for inactives: top-dose activity change, negative = inhibition, usual class: inhibitors | actives 3% (n = 360,000); note: potency is the fitted concentration of half-maximal effect; % is set by controls: 0 for no effect and ±100 for the full control effect; nearly all actives have a fitted effect of over 60% in size
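First, TGR (20 nM dispensed) and NADPH were mixed with compound. Second, a 15 min room-temperature incubation followed. Third, further NADPH and then DTNB were added to start the reaction. Finally, TNB absorbance was monitored kinetically.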
Shiga toxin inh: Shiga toxin inhibition; Vero cells, Shiga toxin protein synthesis inhibition reporter; inhibition, % at 38.7 µM; actives 9.2% (n = 290,000); in the data active = inhibition mostly above about 28%, no sharp cut-off; inactive = mostly below about 43%; note: 0% is about no effect
CHX counter: counter-screen for Shiga toxin inhibitors: cycloheximide protein synthesis inhibition. cell reporter, cycloheximide protein synthesis inhibition counterscreen. max response, %. actives 12% (n = 300,000); in the data active = max response mostly above about 13%, no sharp cut-off; inactive = mostly below about 14%; note: read at 38.3 µM for the half of the compounds with a filed dose; 0% is about no effect
Pf growth 96h: P. falciparum growth inhibition at 96 hours; AID 504834; P. falciparum luciferase reporter growth, 96 h; actives 6.9% (n = 320,000); Potency, µM (series often up to 28.7 µM), for the others: at the top dose activity change, negative = inhibition, usual class: inhibitors; note: potency is the fitted concentration of half-maximal effect; % is set by controls: 0 for no effect and ±100 for the full control effect
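P. falciparum expressing integrated firefly luciferase, in erythrocytes at 2% hematocrit, 0.05% parasitemia, incubated with compounds 96 h at 37 C, 5% CO2. Growth inhibition read as loss of luminescence; two-generation exposure targets delayed-death apicoplast inhibitors.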
NS1 inh: inhibitors of influenza NS1 protein function | Potency, µM (doses to about 46.1 µM), without a hit: at the highest dose activity, positive = more growth | AID 2326 | actives 0.4% (n = 270,000); calls by dose curve; note: potency is the fitted concentration of half-maximal effect; actives are rising curves; nearly all actives have a fitted effect of over 50% in size
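Recovery from NS1-induced slow growth read by OD600 in budding yeast switched to galactose assay medium (pH 6.0, -URA) at 1:100 dilution. Compound 23 nl per well; the matching strain lacking NS1 serves as control.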
* = called active by the depositor; ? = inconclusive; / = no result given. Sampled rows, rich in hits. Any-hit rate of the full collection: about 21%. Unless noted, calls come from the whole dose curve; as a rule, active = well fitted curve in the direction sought with a large enough effect; inconclusive = small, poorly fitted or top-dose-only effect, or another doubt; inactive = no such curve, though single readings can be large; an effect the other way counts as inactive or inconclusive.

SMILES	Pf growth 48h	Sm TGR block	Shiga toxin inh	CHX counter	Pf growth 96h	NS1 inh
CCOc1cc(/C=C2/C(=O)ON=C2C)ccc1OCc1ccccc1	?	50µM*	-9	5	-8%	-1%
CCCn1c(=N)n(CCOc2ccc(OC)cc2)c2ccccc21	15µM*	0%	-6	-5	/	-9%
CCCCN(C)CCNC(=O)c1cc(-c2ccc(Cl)s2)nc2ccccc12	/	2%	/	/	/	/
CCCCn1cc(S(=O)(=O)c2cc(C)ccc2C)c(=O)c2cc(F)c(F)cc21	/	-1%	/	/	/	/
COC(=O)N/N=C/c1cn(CCCOc2ccccc2)c2ccccc12	102%	-22%	72*	40*	179%	10%
COc1cccc(S(=O)(=O)Nc2ccc3c(c2)OCCO3)c1	48%	-14%	52*	37*	67%	12%
Cc1ccc(C(CC(=O)NCC2(c3ccccc3)CCCC2)c2ccccc2)c(O)c1 (centres undefined)	/	0%	/	/	/	/
Cc1c(NC(=S)NC(NC(=O)C(C)C)C(Cl)(Cl)Cl)c(=O)n(-c2ccccc2)n1C (centres undefined)	?	4%	-19	9	?	-3%
COc1ccc(C2CC(=O)c3sc(N)nc3C2)cc1 (centres undefined)	2.9µM*	-25%	21	-3	2.6µM*	4%
COc1ccc(C)cc1NC(=O)c1sc2ncnc(N3CCN(c4ccccn4)CC3)c2c1C	?	1%	15	-2	2%	3%
COc1cc(OC)c(OC)cc1CNC(=O)c1ccc(COc2ccccc2)cc1	-25%	-1%	28	21	?	-15%
COCCCn1c(SCC(=O)Nc2ccc(C(C)=O)cc2)nc2ccccc2c1=O	?	3%	80*	45*	-5%	-11%
O=C(O)c1ccc(NC(=S)NC(=O)c2cccc(COc3ccccc3)c2)cc1	8%	25µM*	7	8	?	4%
Brc1cccc(CNc2nc3ccccc3n2CCN2CCCCC2)c1	?	13%	-3	-1	12µM*	-1%
CCCOC(=O)/C(=C\C=C\c1ccco1)NC(=O)c1ccccc1	-12%	8.9µM*	115*	51*	57%	/
O=C(Oc1coc(CSc2ncccn2)cc1=O)c1cccs1	-1%	-11%	22	16*	?	/
Cc1ccc(-c2nnn(CC(=O)N(CCN3CCOCC3)C(C(=O)NC(C)(C)C)c3ccc(C)o3)n2)cc1 (centres undefined)	?	20%	-8	-2	-6%	0%
O=C(NCC1CCCO1)c1cc2c(s1)CCC2 (centres undefined)	131%	2%	89*	52*	172%	/
Cc1cc(C)c(C#N)c(SCC(=O)Nc2cccc(S(=O)(=O)N3CCCC3)c2)n1	?	-6%	/	/	?	/
NC(=O)c1c(-c2ccc(Cl)cc2Cl)csc1NC(=O)Cc1ccccc1	?	-5%	11	16*	24%	11%
COc1ccc(OCC(=O)Nc2ccccc2N2CCCCC2)cc1	?	-1%	-4	-3	-22%	-42%
Cc1ccnc(NC(=S)N2CCN(c3cccc(C(F)(F)F)c3)CC2)c1	?	5%	26	7	?	-115%
CCOc1cc(CNc2ccc(O)cc2)ccc1OCc1ccc(Cl)cc1Cl	?	?	51*	26*	?	-11%
COC(=O)C1CCN(C(=O)CSc2ccccc2)CC1	-17%	0%	19	8	?	1%
CC1SC(=Nc2ccccc2)N(S(=O)(=O)c2ccccc2)C1=O (centres undefined)	-13%	8%	-11	-4	17%	15%
Cc1ccc(C(=O)Nc2ccccc2C(=O)N2CCCCC2C)cc1 (centres undefined)	-16%	-4%	24	6	12µM*	-19%
Cn1c(O)c(N=NC(=O)CNC(=O)c2ccccc2)c2ccccc21	19%	9%	-10	-7	18%	2%
Cc1ccc2c(c1)COc1c3ccc(C(=O)NC(C)C)cc3nn1-2	104%	-2%	76*	35*	34%	-9%
CC(=O)c1[nH]c(C)c(C(C)=O)c1C	0%	-28%	-10	3	?	-8%
